Assay outcomes from PubChem BioAssay.
Shown are actives, neighbours in structure and some others; about 10% of the full set was active somewhere.
G9a block = inhibitors of human histone lysine methyltransferase G9a. Q96KQ7. G9a H3K9 monomethylation, AlphaScreen, 2 h. Potency, µM (doses to about 102 µM), without a hit: at the top dose activity, negative = inhibition, usual class: inhibitors. 350,000 tested, 8.8% active. AID 504332; further: on the % scale 0 is the no-effect control and ±100 the full control effect; nearly all actives have a fitted effect of over 75% in size
Target sequence (Q96KQ7 913-1193 limits assumed): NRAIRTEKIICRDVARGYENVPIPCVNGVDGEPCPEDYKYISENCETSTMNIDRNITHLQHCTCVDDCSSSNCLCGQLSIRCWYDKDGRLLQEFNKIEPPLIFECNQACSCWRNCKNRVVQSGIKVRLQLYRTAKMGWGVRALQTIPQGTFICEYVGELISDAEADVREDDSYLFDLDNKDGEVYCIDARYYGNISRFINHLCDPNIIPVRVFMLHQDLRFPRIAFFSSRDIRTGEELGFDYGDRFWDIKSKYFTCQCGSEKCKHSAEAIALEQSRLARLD
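G9a (20 nM) preincubated 15 min RT with compounds, then 500 nM biotinylated H3K9 peptide and 20 uM SAM added; 2 h RT reaction. Monomethyl-H3K9 product detected by AlphaScreen with anti-H3K9me1 antibody, streptavidin donor and anti-rabbit IgG acceptor beads.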
BAZ2B block = blocks human BAZ2B; Potency, µM (doses to about 114 µM), inactives show top-dose activity change, negative = inhibition, hits mostly inhibitors; AID 504333; Q9UIF8; 360,000 tested, 4.4% active; AlphaScreen BAZ2B-H3K14Ac peptide displacement; further: on the % scale 0 is the no-effect control and ±100 the full control effect; nearly all actives have a fitted effect of over 60% in size
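Compounds, titrated to a top concentration of 110 uM, were incubated 30 min at room temperature with preformed BAZ2B/acetyl-K14 H3 peptide complex (50 nM each). Proximity signal was measured by AlphaScreen after 20 min with beads.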
HP1b binding inh = inhibitors of HP1-beta chromodomain binding to methylated histone tails; AID 540317; Potency, µM (titrated, usually from 114 µM), for the others: at the highest dose activity change, negative = inhibition, usual class: inhibitors; P83916; 390,000 tested, 0.56% active; AlphaScreen HP1-beta / biotin-H3K9me3 peptide binding; further: nearly all actives have a fitted effect of over 70% in size
Target sequence (P83916 whole entry, looked up): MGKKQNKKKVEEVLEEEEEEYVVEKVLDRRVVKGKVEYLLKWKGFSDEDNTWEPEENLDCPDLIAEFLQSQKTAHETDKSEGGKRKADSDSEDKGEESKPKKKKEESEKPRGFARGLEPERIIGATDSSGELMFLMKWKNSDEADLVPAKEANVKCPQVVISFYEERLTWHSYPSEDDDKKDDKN
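Compound inhibition of the preformed complex between 50 nM HP1-beta and 50 nM biotinylated H3K9me3 peptide was read by AlphaScreen. Buffer was PBS pH 7.4 with 0.01% Tween-20. Incubations ran 30 min at room temperature, with 10 ug/mL donor/acceptor beads.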
GLS inh = blocks human kidney-isoform glutaminase activity | O94925 | GLS enzymatic activity, qHTS titration | Potency, µM (top dose mostly 45.5 µM), without a hit: top-dose activity change, negative = inhibition, actives largely listed as inhibitors | 410,000 tested, 0.21% active; further: on the % scale 0 is the no-effect control and ±100 the full control effect
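Glutamate formation by hKGA was monitored fluorometrically using coupled glutamate oxidase, HRP and Amplex Red. Substrate was added as 1 mM L-glutamine solution; incubation was 30 min at RT after an initial read.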
JMJD2A Tudor = blocks the human JMJD2A Tudor domain | 390,000 tested, 4.4% active | O75164 | Potency, µM (series often up to 114 µM), inactives show at the top dose activity change, negative = inhibition, hits mostly inhibitors | AlphaScreen JMJD2A-Tudor / H3K4me3 peptide binding; further: on the % scale 0 is the no-effect control and ±100 the full control effect; nearly all actives have a fitted effect of over 50% in size
* = called active by the depositor; u = inconclusive; x = no result given; ! = repeats disagree; [ ] = dose if it differs, or a comment. The call rests on the fitted dose curve; in most records, active means well fitted curve in the direction sought with a large enough effect; inconclusive means small, poorly fitted or top-dose-only effect, or another doubt; inactive means no such curve, though single readings can be large; an effect the other way counts as inactive or inconclusive. Potency means the concentration at half of the fitted maximal effect.

SMILES	G9a block	BAZ2B block	HP1b binding inh	GLS inh	JMJD2A Tudor
CC(=O)Nc1cccc(NC(=O)CCNC(=O)c2ccccc2)c1	-18%	-28%	-4%	-6%	-19%
OCCN(Cc1ccccc1)CC1CC2C=CC1C2 (centres undefined)	14µM*	u	-51%	14%	3.2µM*
CC(C)CNC(=O)c1ccccc1N(Cc1ccccc1)S(C)(=O)=O	5%	-6%	35%	-5%	3%
Brc1cccc(-c2nc3ccc(Br)cn3c2Cc2ccccc2)c1	x	x	x	13%	x
COc1ccc(/C=C/C(=O)NC(=S)NNC(=O)c2ccco2)cc1	13µM*	9%	23%	31%	-11%
Clc1ccc(OCCCCCN2CCCC2)c(Br)c1	u	79µM*	u	2%	2µM*
CCCN(CCC)C(=O)CC(c1ccc(F)cc1)c1ccco1 (centres undefined)	45µM*	-32%	39%	7%	-33%
CCCCn1c2ccc(F)cc2c2nnc(NN)nc21	50µM*	-24%	19%	10%	-34%
Cc1ccc2nc(-c3cccc(SC4CCCCC4)c3)c(NC3CCCCC3)n2c1	x	x	12%	18%	-29%
CCOC(=O)C1(C)CCN1C(=O)/C=C/c1ccccc1 (centres undefined)	x	x	x	2%	x
COCCN(C(=O)CSCc1ccccc1)c1c(N)n(Cc2ccccc2)c(=O)[nH]c1=O	u	8%	39%	2%	0%
Cc1ccc(CC(=O)Nc2nc3c(s2)CCCC3)cc1	50µM*	-33%	10%	8%	-26%
N[C@@H](C(=O)N[C@@H]1C(=O)N2C(C(=O)O)=C(Cl)CS[C@H]12)c1ccccc1	50µM*	32µM*	18%	11µM*!	25µM*
COc1ccc(N=Cc2oc3ccc4ccccc4c3c2O)cc1	-50%	-37%	43%	-5%	-24%
COc1cc(C#Cc2c(-c3cncn3C)n(C)c3ccc(-c4cc(OC)c(OC)c(OC)c4)cc23)cc(OC)c1	x	x	1%	2%	u
CCOC(=O)c1ccc(NC(=O)NCCc2cnc[nH]2)cc1	x	-11%	31%	0%	-21%
Cc1cccnc1NC(=S)NC(=O)c1cccs1	u	-28%	-13%	30%	22µM*
COc1cc2c(cc1OC)C(C(=O)Nc1ccc(F)c(Cl)c1)CC(=O)N2 (centres undefined)	8%	-5%	28%	15%	-15%
Cc1ccc(S(=O)(=O)N2CCCCC2)cc1NC(=O)c1cc2ccccc2o1	-6%[12.7 µM]	7%	30%	-5%	-14%
O=c1c2nccnc2[nH]c(=S)n1Cc1ccccc1Cl	-48%	u	50%	10µM*	-12%
COc1cc(NCCCCCCCN)c2ncccc2c1	-43%[59 µM]	u	-25%	1%	u
Cc1oc(/C=N/NC(=O)CN(c2ccccc2Br)S(C)(=O)=O)cc1Br	71µM*	u	-26%	8%	u
COc1ccc(NC(=O)CN2CCc3ccccc3C2)cc1OC	3%	-15%	24%	0%	-8%
Cc1ccc(-n2c(O)c(C=Nc3ccccc3-c3n[nH]c(=S)[nH]c3=O)c3ccccc3c2=O)cc1C	u	45µM*	-36%	11%	50µM*
COc1ccc(Cl)cc1NC(=O)CSC1=Nc2ccccc2C2=NC(CC(=O)NCc3cccs3)C(=O)N12 (centres undefined)	-32%[59 µM]	-7%	21%	16%	-21%
SMILES	G9a block	BAZ2B block	HP1b binding inh	GLS inh	JMJD2A Tudor
Cc1ccc(NC(=O)CSC2=NN3CCCC(=O)N=C3S2)c(C)c1	x	u	-6%	-12%	u
CCN(CC)c1ccc(NC(=O)CN2CCN(c3nc(C)cc(C)n3)CC2)cc1	u	35µM*	u	26%	-18%[11.4 µM]
CN1CCN(C(=S)C(=O)Nc2ccc(Br)cc2)CC1	2.5µM*	-18%	u	-15%	89µM*
CCOc1cc(CNc2ccc3c(c2)CCC3)ccc1O	8.9µM*	-37%	-18%	-37%	79µM*
C[C@@H]1CN([C@@H](C)CO)C(=O)c2cc(NC(=O)C3CC3)ccc2O[C@@H]1CN(C)C(=O)NC1CCCCC1	x	x	48%	2%	-6%
O=C(OCC(=O)N1CCCC1=O)c1nc(Cl)c(Cl)c(Cl)c1Cl	x	71µM*	-2%	u	u
C#CCOCCOCCOCCNc1nc(N2CCN(C(=O)Cn3cc(CCCCN)nn3)CC2)nc(N2CCN(C(=O)[C@H](C)n3cc(CCCN=C(N)N)nn3)CC2)n1	28µM*	u	x	x	x
Cc1nc2cc(C(=O)O)ccc2n1-c1ccc(C(C)C)cc1	16µM*	u	-6%	-3%	-27%
COc1cc(Br)cc(CN2CCN(C/C=C/c3ccccc3)CC2)c1O	40µM*	40µM*	8%	-1%	u
O=C(Nc1nc2ccccc2c(=O)s1)c1ccco1	71µM*	-29%	19%	-1%	-15%
O=C1C2CCCN2C(=O)N1CCCCN1CCN(CCO)CC1 (centres undefined)	-9%[59 µM]	10%	18%	-1%	-9%
CN(C)N=Nc1ccc(-c2cn(Cc3ccccc3)cn2)cc1	x	45µM*	-18%	4%	u
NC(=O)[C@@H]1CCCCNc2c(F)cc([N+](=O)[O-])cc2C(=O)N[C@@H](CC(=O)O)C(=O)NCC(=O)N1	u	-4%	53%	1%	-6%
CC1CCCN(C(=O)c2ccc3c(c2NCCO)C(=O)c2ccccc2C3=O)C1 (centres undefined)	2%[12.7 µM]	40µM*	50µM*	5%	45µM*
C/C(=C\C(=O)c1ccccc1)Nc1ccc(N2CCOCC2)cc1	79µM*	-1%	23%	14%	-27%
CC1=NN(c2ccccc2)C(=O)C1	-59%[59 µM]	-32%	25%	-11%	-15%
COc1ccc(OC)c(CNc2ncnc3onc(-c4ccc(Cl)cc4)c23)c1	4%[59 µM]	-20%	26%	3%	-18%
Cc1ccc2oc(=O)c3cc(C(=O)NCCCN4CCc5ccccc5C4)sc3c2c1	32µM*	u	38%	-13%	-30%
O=C(Nc1cccc([N+](=O)[O-])c1)c1cnccn1	13%[59 µM]	50µM*	17%	-21%	u
COc1ccc(C(CCN2CCCC(C)C2)c2c(O)cc(OC)cc2OC)cc1 (centres undefined)	x	x	-2%	x	-34%
CCc1ccc(S(=O)(=O)Nc2ccc(O)c3c(=O)cc(-c4ccccc4Cl)oc23)cc1	u	-22%	20%	28%	u
NC(=O)C1CCN(C(=O)CCCCCn2c(=O)[nH]c3ccsc3c2=O)CC1	-9%[59 µM]	2%	4%	-10%	-11%
CCn1c(SCC(=O)Nc2ccc(N(C)C)cc2)nnc1-c1cccc(C)c1	7.1µM*	u	-22%	32%	u
